Assay results from PubChem BioAssay (NCATS).
Records with an inconclusive call do not appear. Where a call stands in place of a potency, no number is given. The source made the active and inactive calls. The call rests on the fitted dose curve; in most records, active means well fitted inhibition curve with a large enough effect; inconclusive means small, poorly fitted or top-dose-only effect; inactive means flat fitted curve, though single readings scatter.

System: CP286
Assay: qHTS profiling for inhibitors of Plasmodium falciparum proliferation (AID 504749); further: nearly all actives have a fitted effect of over 60% in size
Conditions: P. falciparum in erythrocytes, SYBR Green DNA, 72 h; series mostly up to 28.7 µM
How it was run: (§1)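 SYBR Green fluorescence of parasite DNA, read after lysis and overnight dark incubation, measured growth over 72 h in erythrocyte culture at 0.3% parasitemia and 2.5% hematocrit. Data normalised to DMSO and 0.29 uM artemisinin, with plate-drift correction.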
Potency means the concentration at half of the fitted maximal effect.

Structure (SMILES) | Potency
O=C(CN1CCN(Cc2ccc3c(c2)OCO3)CC1)N1c2ccccc2Sc2ccccc21 | 10 µM (active)
Cc1ncc(CO)c(C=O)c1O | inactive
O=S(c1cc(Cl)cc(Cl)c1O)c1cc(Cl)cc(Cl)c1O | inactive
CN1CCc2cccc3c2[C@H]1Cc1ccc(O)c(O)c1-3 | 6.31 µM (active)
NC(N)=NN=C(/C=C/c1ccc([N+](=O)[O-])o1)/C=C/c1ccc([N+](=O)[O-])o1 | 2.24 µM (active)

System: CP291
Assay: as above
Conditions: P. falciparum in erythrocytes, SYBR Green DNA, 72 h; series mostly up to 28.7 µM
How it was run: as §1

Structure (SMILES) | Potency
CC(C)(C)CC(C)(C)c1ccc(O)c(-n2nc3ccccc3n2)c1 | inactive
CCCCCN=C(N)N/N=C/c1c[nH]c2ccc(OC)cc12 | 13.5 µM (active)
O=C(NC1CCN(CCc2c[nH]c3ccccc23)CC1)c1ccccc1 | inactive
CN(Cc1ccc(C(C)(C)C)cc1)Cc1cccc2ccccc12 | inactive
CC(=O)O[C@H]1C[C@@H]2CC[C@@H]3[C@H](CC[C@@]4(C)[C@H]3C[C@H]([N+]3(C)CCCCC3)[C@@H]4OC(C)=O)[C@@]2(C)C[C@@H]1N1CCCCC1 | inactive
COc1ccc(C(Cl)=C(c2ccc(OC)cc2)c2ccc(OC)cc2)cc1 | inactive
O=C(CCN1CCN2CCCC2C1)N1c2ccccc2Sc2ccc(Cl)cc21 (centres undefined) | inactive
O=C1C(O)=C(O)C(=O)C(O)=C1O | inactive
O=[N+]([O-])c1cccc(S(=O)(=O)NCCNS(=O)(=O)c2cccc([N+](=O)[O-])c2)c1 | inactive
COc1ccccc1N1CCN(CCCCNC(=O)c2ccc(-c3ccc(C(C)=O)cc3)cc2)CC1 | inactive
CN1CCN(CCC(=O)N2c3ccccc3Sc3ccc(C(F)(F)F)cc32)CC1 | inactive
CC(C)(C)NC[C@H](O)COc1nsnc1N1CCOCC1 | 13.5 µM (active)

System: CP297
Assay: as above
Conditions: P. falciparum in erythrocytes, SYBR Green DNA, 72 h; series mostly up to 28.7 µM
How it was run: as §1

Structure (SMILES) | Potency
CN1CCC(OC(c2ccccc2)c2ccccc2)CC1 | inactive
CN1CCN(c2cc3c(cc2F)c(=O)c(C(=O)O)cn3-c2ccc(F)cc2)CC1 | inactive
CC(C)(C)CC(C)(C)c1ccc(O)c(-n2nc3ccccc3n2)c1 | inactive
COC(=O)C(c1ccccc1Cl)N1CCc2sccc2C1 (centres undefined) | inactive
CN(Cc1ccc(C(C)(C)C)cc1)Cc1cccc2ccccc12 | inactive
C[N+]1(C)CCC(=C(c2ccccc2)c2ccccc2)CC1 | inactive
COc1ccc(C(Cl)=C(c2ccc(OC)cc2)c2ccc(OC)cc2)cc1 | inactive
O=C(CCN1CCN2CCCC2C1)N1c2ccccc2Sc2ccc(Cl)cc21 (centres undefined) | inactive
O=[N+]([O-])c1cccc(S(=O)(=O)NCCNS(=O)(=O)c2cccc([N+](=O)[O-])c2)c1 | inactive
CC1CCc2c(N3CCC(O)CC3)c(F)cc3c(=O)c(C(=O)O)cn1c23 (centres undefined) | inactive
OC(C#CCN1CCCC1)(c1ccccc1)c1ccccc1 | 12 µM (active)
COc1ccccc1N1CCN(CCCCNC(=O)c2ccc(-c3ccc(C(C)=O)cc3)cc2)CC1 | inactive
CN1CCN(CCC(=O)N2c3ccccc3Sc3ccc(C(F)(F)F)cc32)CC1 | inactive
CN(C)CCN1C(=O)c2ccccc2N(C)c2ccccc21 | 13.5 µM (active)

System: CP305
Assay: as above
Conditions: P. falciparum in erythrocytes, SYBR Green DNA, 72 h; series mostly up to 28.7 µM
How it was run: as §1

Structure (SMILES) | Potency
CC(C)(C)CC(C)(C)c1ccc(O)c(-n2nc3ccccc3n2)c1 | inactive
O=C(NC1CCN(CCc2c[nH]c3ccccc23)CC1)c1ccccc1 | inactive
CN(Cc1ccc(C(C)(C)C)cc1)Cc1cccc2ccccc12 | inactive
CN1CCN(C2=Nc3ccccc3Sc3ccc(Cl)cc32)CC1 | inactive
O=C(CCN1CCN2CCCC2C1)N1c2ccccc2Sc2ccc(Cl)cc21 (centres undefined) | inactive
O=C1C(O)=C(O)C(=O)C(O)=C1O | inactive
COc1ccccc1N1CCN(CCCCNC(=O)c2ccc(-c3ccc(C(C)=O)cc3)cc2)CC1 | inactive
CN1CCN(CCC(=O)N2c3ccccc3Sc3ccc(C(F)(F)F)cc32)CC1 | inactive
CC(C)(C)NC[C@H](O)COc1nsnc1N1CCOCC1 | 15.1 µM (active)

System: CP315
Assay: as above
Conditions: P. falciparum in erythrocytes, SYBR Green DNA, 72 h; series mostly up to 28.7 µM
How it was run: as §1

Structure (SMILES) | Potency
CN1CCC[C@@H]1CCO[C@](C)(c1ccccc1)c1ccc(Cl)cc1 | inactive
CN1CCC(OC(c2ccccc2)c2ccccc2)CC1 | inactive
CN1CCN(c2cc3c(cc2F)c(=O)c(C(=O)O)cn3-c2ccc(F)cc2)CC1 | inactive
CC(C)(C)CC(C)(C)c1ccc(O)c(-n2nc3ccccc3n2)c1 | inactive
Cc1ccc2c(Br)cc(Br)c(O)c2n1 | 12 µM (active)
CCCCCN=C(N)N/N=C/c1c[nH]c2ccc(OC)cc12 | inactive
O=C(NC1CCN(CCc2c[nH]c3ccccc23)CC1)c1ccccc1 | inactive
CN(Cc1ccc(C(C)(C)C)cc1)Cc1cccc2ccccc12 | inactive
CN1CCN(C2=Nc3ccccc3Sc3ccc(Cl)cc32)CC1 | inactive
CN1CCN(c2c(F)cc3c(=O)c(C(=O)O)cn4c3c2SCC4)CC1 | inactive
NC1CCN(c2nc3c(cc2F)c(=O)c(C(=O)O)cn3-c2ccc(F)cc2F)C1 (centres undefined) | inactive
C[N+]1(C)CCC(=C(c2ccccc2)c2ccccc2)CC1 | inactive
CC(=O)O[C@H]1C[C@@H]2CC[C@@H]3[C@H](CC[C@@]4(C)[C@H]3C[C@H]([N+]3(C)CCCCC3)[C@@H]4OC(C)=O)[C@@]2(C)C[C@@H]1N1CCCCC1 | inactive
CC(C)(Cc1c[nH]c2ccccc12)NCC(O)COc1ccccc1C#N (centres undefined) | inactive
COc1ccc(C(Cl)=C(c2ccc(OC)cc2)c2ccc(OC)cc2)cc1 | inactive
O=C(CCN1CCN2CCCC2C1)N1c2ccccc2Sc2ccc(Cl)cc21 (centres undefined) | inactive
O=C1C(O)=C(O)C(=O)C(O)=C1O | inactive
O=[N+]([O-])c1cccc(S(=O)(=O)NCCNS(=O)(=O)c2cccc([N+](=O)[O-])c2)c1 | inactive
CC1CCc2c(N3CCC(O)CC3)c(F)cc3c(=O)c(C(=O)O)cn1c23 (centres undefined) | inactive
Oc1c(Cl)cc(Cl)c(Cl)c1Cc1c(O)c(Cl)cc(Cl)c1Cl | 6.75 µM (active)
OC(C#CCN1CCCC1)(c1ccccc1)c1ccccc1 | inactive
CN(C)CCOC(c1ccc(Cl)cc1)c1ccccn1 (centres undefined) | inactive
COc1ccccc1N1CCN(CCCCNC(=O)c2ccc(-c3ccc(C(C)=O)cc3)cc2)CC1 | inactive
CO[C@]12C[C@@H](COC(=O)c3cncc(Br)c3)CN(C)[C@@H]1Cc1cn(C)c3cccc2c13 | inactive
CN1CCN(CCC(=O)N2c3ccccc3Sc3ccc(C(F)(F)F)cc32)CC1 | inactive
CC(C)(C)NC[C@H](O)COc1nsnc1N1CCOCC1 | inactive
CN(C)CCN1C(=O)c2ccccc2N(C)c2ccccc21 | inactive
CCN(CC)CCOc1ccccc1C(=O)CCc1ccccc1 | inactive
CC[N+](C)(CC)CCOC(=O)C(O)(c1ccccc1)C1CCCCC1 (centres undefined) | inactive
